Laboratory results from PubChem BioAssay AID463173 (ICCB-Longwood Screening Facility, Harvard Medical School, 2010).
Among all 52,000 compounds or so, about 4,300 (8.3%) were called active. The full list was thinned out, with actives kept by preference. Values without a mark were called inactive. Cut-off read from the data, not from the text of the source: active = survival mostly below about 52% (no sharp cut-off); inactive = mostly above about 56%.

Tested on: DeltatarO mutant
Assay: S. aureus survival, RN4220 and DeltatarO strains – OD600, teichoic acid synthesis inhibitors, primary screen (AID 463173)
Settings: S. aureus RN4220 wild type/DeltatarO growth, OD600, 18 h, stronger effect = lower value, screened at 18.75 µg/mL (by protocol)

SMILES | survival
Cc1ccc(CSc2oc(-c3ccco3)nc2S(=O)(=O)c2ccc(Br)cc2)cc1 | 56%
CCOc1ccc2oc(=O)cc(CN3CCN(c4ccc(Cl)cc4)CC3)c2c1 | 97%
CC(=O)NCCNC(=O)CCCc1nnc2n(CCC(C)C)c(=O)c3sccc3n12 | 90%
O=C(c1ccc(Cl)cc1)N(Cc1ccco1)Cc1ccco1 | 97%
CCc1ccc(Oc2c(C(F)(F)F)oc3c(CN4CCCC(C)C4)c(O)ccc3c2=O)cc1 (stereo not given) | 77%
CCOc1ccc(CCNC(=O)CCSCc2cccc(Cl)c2)cc1OCC | 81%
Cc1cccc(CC(=O)Nc2cccc(-c3nc4cccnc4s3)c2)c1 | 93%
CC1(C)Cc2ccccc2-c2nc(NN)[nH]c(=O)c21 | 67%
Cc1cc2ccccc2n1-c1ccc(C(=O)N2CCC(C(=O)NCc3ccc(F)cc3)CC2)s1 | 6% (active)
COCCCNC(=O)CS(=O)Cc1nc(-c2cccc(C)c2)oc1C (stereo not given) | 90%
CCc1ccc(-n2nc(C)c3c(C)cc(=O)n(CC(=O)Nc4ccc(OC)c(OC)c4)c32)cc1 | 84%
COc1cccc(N2C(=O)CSC23C(=O)N(Cc2ccccc2F)c2ccccc23)c1 (stereo not given) | 67%
CC(=O)Nc1ccc(NC(=O)CCc2c(C)nc3c(c(C)nn3-c3ccccc3)c2C)cc1 | 107%
COc1ccc(OC(=O)c2cc(-c3ccc4c(c3)OCCO4)on2)cc1 | 101%
COc1ccc(-c2nc3cc(C)ccn3c2NC(=O)c2ccc(F)cc2)cc1 | 37% (active)
CCOc1ccc(S(=O)(=O)NC(=O)N(CC)Cc2cc3ccccc3o2)cc1 | 76%
Cc1cccc(NC(=O)C(=O)NCC(c2cccnc2)N2CCc3ccccc3C2)c1C (stereo not given) | 86%
CCC(=O)Nc1cccc(NC(=O)c2cccs2)c1 | 72%
COc1cc(/C=C/c2nc(C#N)c(NC(C)c3ccccc3)o2)cc(OC)c1OC (stereo not given) | 40% (active)
CCn1c(=O)n(CC)c2cc(N3CCCCC3)c(NC(=O)Nc3ccccc3C(F)(F)F)cc21 | 101%
Cc1oc2c(cc(NS(=O)(=O)c3ccc(C(C)C)cc3)c3ccccc32)c1C(=O)O | 42% (active)
COc1ccc(C)cc1NC(=O)CSc1nc2ccccc2nc1N1CCOCC1 | 73%
CNCC(O)COc1ccccc1 (stereo not given) | 94%

SMILES | survival
Cc1ccccc1Nc1nn2c(=O)c3ccc(C(=O)NCc4cccs4)cc3nc2s1 | 72%
CCc1cccc(NC(=O)C2CCN(S(=O)(=O)c3cccc(-c4noc(C)n4)c3)CC2)c1 | 73%
Cc1ccc(NCc2cccn2-c2nnc(N3CCC(C(=O)NCc4ccc(OC(C)C)cc4)CC3)s2)cc1 | 69%
Cc1ccc(S(=O)(=O)N2CCc3cc(C(=O)NCCc4ccccc4)ccc32)cc1 | 104%
O=C(Nc1ccc(Br)cc1F)C1CCN(c2nc3ccccc3[nH]2)CC1 | 102%
Cc1cccc(Cn2c(-c3cccs3)nc3ccccc32)c1 | 2% (active)
O=C(C1CCCCC1)N(Cc1nc2sc3c(c2c(=O)[nH]1)CCCC3)Cc1cccs1 | 66%
Cc1ccc2cccc(NC(=O)c3ccc(-c4cccc(Cl)c4)o3)c2n1 | 49% (active)
Cc1ccc(OCC(=O)Nc2cccc3ccc(C)nc23)c(C)c1 | 62%
CC(C)c1ccc(NC(=O)c2cccc3c2C(=O)N(C2CCCCC2)C3)cc1 | -10% (active)
COc1ccc(C2=NS(=O)(=O)N(C)C(C(=O)Nc3ccc(OC(F)(F)F)cc3)=C2)cc1 | 48% (active)
CN(C(=O)CSc1nc2ccc(NC(=O)COc3ccc(F)cc3)cc2s1)c1ccccc1 | 73%
Cc1ccc(C2=Nc3ccccc3N(CC(=O)NCc3ccc(F)cc3)C(=O)C2)cc1C | 90%
O=C(Cn1c(=O)oc2cc(S(=O)(=O)N3CCCC3)ccc21)NCc1ccc(F)cc1 | 114%
CCc1ccc(-c2nc(CN3CCCC(C(=O)NCc4ccc(C)cc4)C3)c(C)o2)cc1 (stereo not given) | 73%
Cc1ccc(NC(=O)/C(C#N)=C/c2ccc(-c3ccc(Cl)c(C(=O)O)c3)o2)cc1C | 70%
CSc1cccc(NC(=O)C2CCCN(S(=O)(=O)c3ccc4c(c3)CCCN4C(C)=O)C2)c1 (stereo not given) | 71%
CCCSc1ncc(Cl)c(C(=O)N2CCN(c3cccc(Cl)c3)CC2)n1 | 40% (active)
Cc1c(C(=O)Nc2ccc(Br)cc2F)oc2ccc(S(=O)(=O)N3CCCCC3)cc12 | 78%
CCc1cccc(C)c1NC(=O)Cn1cc2c(n1)CCCC2 | 99%
CCOc1ccc(CCNC(=O)c2c(C)oc3ncn(CC(C)C)c(=O)c23)cc1 | 72%
Cc1c(C(=O)N(Cc2ccc(N(C)C)cc2)C2CCS(=O)(=O)C2)oc2ccccc12 (stereo not given) | 42% (active)
O=C(NCc1ccco1)C1CCN(C(=O)N2CCOc3ccccc32)CC1 | 80%

SMILES | survival
CS(=O)(=O)N(CC(=O)NCCc1ccccc1)c1cc(C(F)(F)F)ccc1Cl | 68%
CCCn1c(-c2ccc(S(=O)(=O)N3CCOCC3)cc2)csc1=Nc1ccc(OCC)cc1 | 70%
Cc1ccc(-n2ncc(C(=O)N3CCN(c4ccccn4)CC3)c2C2CCN(C(=O)OC(C)(C)C)CC2)cc1C | 72%
CCOc1ccccc1NC(=O)C(C)Sc1cc(-c2ccccc2)nc(C)n1 (stereo not given) | 59%
CC1(C(=O)NC2CCCCC2)Cc2ccccc2C(=O)N1Cc1ccc(Cl)cc1 (stereo not given) | 92%
Cc1cc(-c2ccccc2)nc2cc(C(N)=O)nn12 | 71%
COc1ccc(OC)c(CCNC(=O)CCn2c(=O)c3cccn3c3cccnc32)c1 | 84%
Cc1ccc(-n2ncc(C(=O)NCCCN3CCCCC3)c2C2CCN(C(=O)OC(C)(C)C)CC2)c(C)c1 | 46% (active)
Cc1ccc(Cc2c(C)nc3nc(SCC(=O)NC4CCC(C)CC4)nn3c2C)cc1 (stereo not given) | 131%
COc1ccc(-c2cc(C(=O)NCCc3ccc(Cl)cc3)[nH]n2)cc1 | 72%
O=C(Nc1ccc(F)cc1)c1oc2ccccc2c1NC(=O)C12CC3CC(CC(C3)C1)C2 | 96%
Cc1ccc(CNC(=O)c2nc(S(=O)(=O)Cc3ccc(C)cc3)ncc2Cl)cc1 | 41% (active)
CCn1cc(C(=O)N2CCN(c3ccc(C(C)=O)cc3)CC2)c2cc(OC)c(OC)cc2c1=O | 164%
COc1cc(OC)cc(-c2nc3nc(C)c(CCC(=O)Nc4cc(C)cc(C)c4)c(C)n3n2)c1 | 69%
CCc1nn2c(=O)c(S(=O)(=O)Nc3cccc(F)c3)c(C)nc2s1 | 70%
Cc1ccc(-c2nc(CS(=O)CC(=O)N3CCN(c4cccc(Cl)c4)CC3)c(C)o2)cc1 (stereo not given) | 46%
COc1cc(S(=O)(=O)N2CCCCC2C)c(OC)cc1Cl (stereo not given) | 114%
COc1cc(CN(C(=O)c2ccccc2F)C2CCS(=O)(=O)C2)cc(OC)c1OC (stereo not given) | 46%
Cc1ccc(-c2nc(N3CCCC(C)C3)c3ccccc3n2)cc1 (stereo not given) | -2% (active)
CCOC(=O)c1cccc(NC(=O)CCn2c(=O)oc3ccccc32)c1 | 39% (active)
CCN(c1ccc(OC)cc1)S(=O)(=O)c1nnc(NC(=O)COc2ccc(F)cc2)s1 | 70%
Cc1nn2c(=O)cc(COC(=O)c3ccccc3NC(=O)c3ccccc3C)nc2s1 | 104%
CCOC(=O)c1cc(-c2ccc(C)cc2)nn1Cc1ccccc1 | -12% (active)

SMILES | survival
N#Cc1c(/N=C/c2ccco2)oc(-c2ccccc2)c1-c1ccccc1 | 98%
Cc1cccc(Oc2ccc3c(c2)Oc2ccccc2NC3=O)c1 | 73%
Cc1ccccc1OCc1nc2ccccc2n1Cc1ccccc1Cl | 0% (active)
CCc1ccc2oc(-c3cccc(NC(=O)COc4ccccc4Cl)c3)nc2c1 | 57%
Cc1ccc(CNC(=O)c2nnn(Cc3ccc(F)cc3)c2N)cc1 | 91%
COc1ccc(CNC(=O)CSc2c3c(nc4ccc(Cl)cc24)CCCC3)cc1 | 77%
CCOC(=O)c1cc(-c2ccccc2)n(CCC(=O)NCCc2ccccc2)c1C | 0% (active)
CCc1ccc(CNC(=O)COc2cc(=O)n(CC)c3ccccc23)cc1 | 55%
COc1cc(/C=C(\C#N)c2nc3ccc(C)cc3[nH]2)ccc1OC(C)C | 46% (active)
COc1ccc2c(c1)-c1nc(NC(=O)c3ccccc3F)sc1CC2 | 2% (active)
Cc1cc(NS(=O)(=O)c2ccc(NC(=O)COc3ccc(Br)cc3C)cc2)no1 | 32% (active)
O=C(C1CCN(c2ncnc3c2nc2n3CCCCC2)CC1)N1CCN(c2ccc(Cl)cc2)CC1 | 81%
CCCCN(C)C(=O)c1ccc2c(c1)N(Cc1cccc(Cl)c1)C(=O)c1ccccc1S2=O (stereo not given) | 99%
Cc1cccn2c(=O)c(C(=O)NCc3ccc(F)cc3)c(O)nc12 | 119%
Cn1c(=S)[nH]c2c(c1=O)C1(CCCC1)Cc1ccccc1-2 | 80%
CCOc1cccc(C(=O)Nc2nnc(S(=O)(=O)N(C)c3ccc(C)cc3)s2)c1 | 75%
CCOC(=O)c1cccc(NC(=O)N2CC=C(c3c[nH]c4ccccc34)CC2)c1 | 83%
Cc1nn(Cc2noc(C(=O)NCc3cccc(F)c3)n2)c(C)c1Br | 71%
COCCn1c(C)cc(O)c(C(c2ccc(OC)cc2)N2CCCCC2)c1=O (stereo not given) | 83%
COc1ccc(C2C(=O)N(C3CCC(C)CC3)CC(=O)N2CCC2=CCCCC2)cc1OC (stereo not given) | -1% (active)
Cc1ccc(CN(Cc2ccco2)C(=O)c2oc3c(C)c(C)ccc3c2C)cc1 | 50%
